# Calls of active or inactive are those of the source.
# How the values were obtained:
# [1] = test system: Plasmodium falciparum Sir2 (PF13_0152, Sir2A); experiment: Plasmodium falciparum Sir2A binding compounds – biochemical, small-molecule microarray, 635 nm fluorescence, primary screen (AID 1098); conditions: fluorescence 635 nm, higher = more signal;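 further: score merges spot fluorescence intensity with its signal-to-noise ratio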
# [2] = probe aDKK1 binding to arrayed compounds – biochemical, biotinylated probe, 635/667 nm fluorescence, primary screen (AID 1099); conditions: small-molecule microarray, higher = more signal;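 further: score merges 667nm spot fluorescence with signal to noise across triplicate slides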
# [3] = probe aCHRDL2 binding to arrayed compounds – biochemical, biotinylated probe, 635/667 nm fluorescence, primary screen (AID 1100); conditions: small-molecule microarray, higher = more signal
# [4] = change in splice reporter luminescence, either direction, cell-based, HEK293, spliceosome inhibition project, primary screen (AID 1101); conditions: HEK293 splicing luciferase reporter, 24 h, higher = more signal, called active from +8 up or from −8 down;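 further: HEK293 cells carrying a splicing-competent luciferase reporter gene; test concentration not given here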
# [5] = biological target: Fibroblast growth factor 10 (Homo sapiens) (UniProt O15520); experiment: compounds binding fibroblast growth factor 10 – biochemical, small-molecule microarray, 635 nm fluorescence, primary screen (AID 1102); conditions: FGF10 binding, fluorescence 635 nm, higher = more signal
# [6] = test system: glycogen synthase kinase-3 (GSK3A per assay name; protocol says GSK3B); experiment: compounds binding glycogen synthase kinase-3 – biochemical, small-molecule microarray, 635 nm fluorescence, GSK3A, primary screen (AID 1103); conditions: fluorescence 635 nm, higher = more signal; further: the record names both GSK3A and GSK3B
# [7] = biological target: Epidermal growth factor receptor (Homo sapiens) (UniProt P00533); experiment: compounds binding epidermal growth factor receptor – biochemical, small-molecule microarray, 635 nm fluorescence, primary screen (AID 1104); conditions: EGFR binding, higher = more signal;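 further: score merges 667 nm emission intensity with spot signal to noise over triplicate slides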
# [8] = biological target: Follistatin-related protein 3 (Homo sapiens) (UniProt O95633); experiment: compounds binding follistatin-related protein 3 – biochemical, small-molecule microarray, 635 nm fluorescence, primary screen (AID 1105); conditions: FSTL3 binding, higher = more signal;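 further: score merges emission near 667 nm and signal to noise per printed spot across three slides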
# [9] = biological target: Dickkopf-related protein 1 (Homo sapiens) (UniProt O94907); experiment: small molecules binding DKK1 protein – biochemical, small-molecule microarray, 635 nm fluorescence scan, primary screen (AID 1106); conditions: higher = more signal;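 further: score merges emission near 667 nm with signal to noise over three replicate slides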
# [10] = test system: Inhibin beta A chain (activin A); experiment: small molecules binding activin A – biochemical, small-molecule microarray, 635 nm fluorescence scan, primary screen (AID 1107); conditions: INHBA, higher = more signal;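 further: mouse activin A protein probed at 4.33 µg/mL on printed slides; score merges bound-protein fluorescence near 667 nm with spot signal-to-noise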
# [11] = test system: Human papillomavirus type 1a protein E7 (residues 44-93); experiment: small molecules binding HPV E7 44-93 – biochemical, small-molecule microarray, residues 44-93, 635 nm fluorescence, primary screen (AID 1108); conditions: fluorescence 635 nm, higher = more signal;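 further: E7 fragment applied at 1 µg/mL in TBST for 1 h at 4 C; score combines spot fluorescence with its signal to noise ratio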
# [12] = hepatitis C replication reporter changes, two-sided – Huh7 cells, luciferase reporter, HCV replication inhibitor project, primary screen (AID 1109); conditions: Huh7 HCV replicon luciferase reporter, 48 h; higher = more signal;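 further: huh7 hepatoma cells harbouring a luciferase neomycin HCV replicon reporter; luciferase luminescence as measure of HCV replicon replication; test concentration not given here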
# [13] = biological target: Left-right determination factor 2 (Homo sapiens) (UniProt O00292); experiment: small molecules binding LEFTY2 protein – biochemical, small-molecule microarray, 635 nm fluorescence scan, primary screen (AID 1110); conditions: higher = more signal
# [14] = biological target: Calmodulin-1 (Homo sapiens) (UniProt P0DP23); experiment: small molecules binding calmodulin-1 with EGTA – biochemical, small-molecule microarray, Cy5-labelled CALM1, profiling panel (AID 1111); conditions: Cy5-CALM1 binding fluorescence, higher = more signal;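 further: labelled calmodulin applied in Tris saline Tween buffer holding calcium plus EGTA and DTT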
# [15] = biological target: Calmodulin-1 (Homo sapiens) (UniProt P0DP23); experiment: small molecules binding Ca-loaded calmodulin-1 – biochemical, small-molecule microarray, Cy5-labelled CALM1, plus calcium, artefact control for SMM control-protein annotation, profiling panel (AID 1112); conditions: Cy5-CALM1 binding fluorescence, higher = more signal;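 further: score merges spot fluorescence with signal to noise from triplicate slides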
# [16] = probe aWnt5a binding to arrayed compounds – biochemical, biotinylated probe, 635/667 nm fluorescence, primary screen (AID 1113); conditions: small-molecule microarray, higher = more signal;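 further: score merges 667 nm fluorescence intensity with signal-to-noise per printed feature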
# [17] = probe aShh binding to arrayed compounds – biochemical, biotinylated probe, 635/667 nm fluorescence, primary screen (AID 1114); conditions: small-molecule microarray, higher = more signal;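 further: probe is biotin-labelled aShh protein from a stem cell growth factor screen; measures binding of labelled protein to compounds printed on the slide; score merges feature fluorescence at 667 nm with signal-to-noise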
# [18] = probe aNog binding to arrayed compounds – biochemical, biotinylated probe, 635/667 nm fluorescence, primary screen (AID 1115); conditions: small-molecule microarray, higher = more signal;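 further: probe is biotinylated aNog protein used at 0.15 µg/mL for 1 h at 4 C; z-score combines 667 nm fluorescence of each spot with its signal to noise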
# [19] = biological target: Torsin-1A-interacting protein 1 (Homo sapiens) (UniProt Q5JTV8); experiment: compound microarray binding of lysate hLAP1 – cell lysate, small-molecule microarray, COS7 lysate, 635/667 nm fluorescence, primary screen (AID 1116); conditions: 635 nm fluorescence, higher = more signal
# [20] = biological target: Alpha-bungarotoxin (Bungarus multicinctus) (UniProt P60615); experiment: compounds binding labelled alpha-BTX control protein – biochemical, small-molecule microarray, Alexa647 label, 635/667 nm fluorescence, artefact control for SMM control protein annotation, profiling panel (AID 1117); conditions: alpha-BTX-A647 binding fluorescence, higher = more signal
# Alpha-bungarotoxin (Bungarus multicinctus), sequence (P60615 whole entry, looked up): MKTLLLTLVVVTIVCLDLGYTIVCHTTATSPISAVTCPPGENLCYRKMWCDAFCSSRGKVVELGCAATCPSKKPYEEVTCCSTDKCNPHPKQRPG
# Fibroblast growth factor 10 (Homo sapiens), sequence (O15520 whole entry, looked up): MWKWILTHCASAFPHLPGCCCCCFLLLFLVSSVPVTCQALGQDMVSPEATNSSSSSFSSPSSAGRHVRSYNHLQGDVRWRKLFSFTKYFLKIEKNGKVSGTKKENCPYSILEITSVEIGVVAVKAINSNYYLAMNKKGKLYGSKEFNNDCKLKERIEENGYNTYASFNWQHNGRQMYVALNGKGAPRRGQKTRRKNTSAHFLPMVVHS
# Left-right determination factor 2 (Homo sapiens), sequence (O00292 whole entry, looked up): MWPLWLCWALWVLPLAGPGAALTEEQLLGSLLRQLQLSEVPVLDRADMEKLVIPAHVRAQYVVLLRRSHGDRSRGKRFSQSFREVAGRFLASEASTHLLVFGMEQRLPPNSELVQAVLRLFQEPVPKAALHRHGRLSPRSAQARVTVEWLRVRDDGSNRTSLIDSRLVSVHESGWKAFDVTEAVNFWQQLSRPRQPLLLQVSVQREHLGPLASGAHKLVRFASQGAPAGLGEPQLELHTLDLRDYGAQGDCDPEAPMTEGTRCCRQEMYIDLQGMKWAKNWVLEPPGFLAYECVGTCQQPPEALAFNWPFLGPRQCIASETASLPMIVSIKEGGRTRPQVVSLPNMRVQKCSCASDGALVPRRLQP
# Dickkopf-related protein 1 (Homo sapiens), sequence (O94907 whole entry, looked up): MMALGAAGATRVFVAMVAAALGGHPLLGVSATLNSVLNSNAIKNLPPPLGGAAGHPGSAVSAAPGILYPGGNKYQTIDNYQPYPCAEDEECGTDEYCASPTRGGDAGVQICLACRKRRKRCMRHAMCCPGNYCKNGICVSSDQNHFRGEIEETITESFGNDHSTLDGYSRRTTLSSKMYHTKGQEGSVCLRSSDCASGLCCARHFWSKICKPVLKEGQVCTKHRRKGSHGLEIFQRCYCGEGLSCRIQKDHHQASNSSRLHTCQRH
# Torsin-1A-interacting protein 1 (Homo sapiens), sequence (Q5JTV8 whole entry, looked up): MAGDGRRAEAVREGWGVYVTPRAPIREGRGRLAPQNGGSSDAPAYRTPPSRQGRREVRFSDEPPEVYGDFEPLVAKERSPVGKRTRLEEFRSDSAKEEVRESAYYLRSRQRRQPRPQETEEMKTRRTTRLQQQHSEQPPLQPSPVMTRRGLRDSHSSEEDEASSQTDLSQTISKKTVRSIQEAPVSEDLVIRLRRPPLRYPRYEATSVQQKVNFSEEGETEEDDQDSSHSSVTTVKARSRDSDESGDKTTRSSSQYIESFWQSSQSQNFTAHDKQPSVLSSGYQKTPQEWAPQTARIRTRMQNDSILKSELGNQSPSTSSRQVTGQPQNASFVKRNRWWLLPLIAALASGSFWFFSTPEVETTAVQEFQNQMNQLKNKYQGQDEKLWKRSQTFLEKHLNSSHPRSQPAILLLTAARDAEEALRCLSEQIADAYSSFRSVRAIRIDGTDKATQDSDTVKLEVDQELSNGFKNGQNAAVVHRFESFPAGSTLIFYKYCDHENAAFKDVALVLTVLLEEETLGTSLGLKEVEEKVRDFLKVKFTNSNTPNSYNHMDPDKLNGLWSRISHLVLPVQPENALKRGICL
# Follistatin-related protein 3 (Homo sapiens), sequence (O95633 whole entry, looked up): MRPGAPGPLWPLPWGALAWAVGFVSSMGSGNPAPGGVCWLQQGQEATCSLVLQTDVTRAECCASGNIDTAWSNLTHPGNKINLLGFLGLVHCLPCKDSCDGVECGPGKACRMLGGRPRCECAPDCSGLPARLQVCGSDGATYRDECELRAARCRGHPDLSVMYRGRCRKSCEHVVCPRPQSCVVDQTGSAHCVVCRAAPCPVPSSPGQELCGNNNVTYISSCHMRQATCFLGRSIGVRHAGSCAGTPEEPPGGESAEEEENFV
# Epidermal growth factor receptor (Homo sapiens), sequence (P00533 whole entry, looked up): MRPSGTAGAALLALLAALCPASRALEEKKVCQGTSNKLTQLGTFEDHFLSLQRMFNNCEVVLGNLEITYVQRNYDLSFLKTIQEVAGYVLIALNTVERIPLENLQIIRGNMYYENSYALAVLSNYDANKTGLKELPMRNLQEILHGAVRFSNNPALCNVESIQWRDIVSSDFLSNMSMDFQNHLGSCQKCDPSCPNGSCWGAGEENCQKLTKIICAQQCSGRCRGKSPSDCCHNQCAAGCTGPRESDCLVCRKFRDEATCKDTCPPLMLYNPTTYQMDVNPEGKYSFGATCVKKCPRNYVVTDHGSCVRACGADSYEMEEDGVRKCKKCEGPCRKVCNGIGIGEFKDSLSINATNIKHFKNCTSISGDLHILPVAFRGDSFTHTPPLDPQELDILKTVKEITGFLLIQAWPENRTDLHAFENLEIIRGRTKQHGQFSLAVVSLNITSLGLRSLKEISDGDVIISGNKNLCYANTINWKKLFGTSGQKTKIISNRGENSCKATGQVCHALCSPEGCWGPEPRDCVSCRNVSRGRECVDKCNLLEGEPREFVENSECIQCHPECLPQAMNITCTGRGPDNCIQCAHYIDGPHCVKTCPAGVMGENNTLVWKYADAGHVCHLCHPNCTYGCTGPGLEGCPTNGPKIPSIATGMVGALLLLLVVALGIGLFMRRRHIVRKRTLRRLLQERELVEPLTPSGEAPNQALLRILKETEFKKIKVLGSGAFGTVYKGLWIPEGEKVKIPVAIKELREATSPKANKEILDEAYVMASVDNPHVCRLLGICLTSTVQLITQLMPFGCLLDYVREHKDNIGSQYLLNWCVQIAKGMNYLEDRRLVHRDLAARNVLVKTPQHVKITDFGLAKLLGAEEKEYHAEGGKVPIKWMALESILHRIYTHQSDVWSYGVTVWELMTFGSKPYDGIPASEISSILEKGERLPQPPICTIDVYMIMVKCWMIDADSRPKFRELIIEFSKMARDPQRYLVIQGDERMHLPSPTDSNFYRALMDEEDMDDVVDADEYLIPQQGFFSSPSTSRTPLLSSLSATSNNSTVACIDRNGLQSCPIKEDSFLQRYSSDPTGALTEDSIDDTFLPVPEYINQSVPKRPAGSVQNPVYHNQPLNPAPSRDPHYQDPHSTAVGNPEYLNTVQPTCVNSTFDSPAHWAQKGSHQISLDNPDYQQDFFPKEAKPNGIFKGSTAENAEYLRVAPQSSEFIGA
Compound,composite z-score [1],composite z-score [2],composite z-score [3],z-score [4],composite z-score [5],composite z-score [6],composite z-score [7],composite z-score [8],composite z-score [9],composite z-score [10],composite z-score [11],z-score [12],composite z-score [13],composite z-score [14],composite z-score [15],composite z-score [16],composite z-score [17],composite z-score [18],composite z-score [19],composite z-score [20]
C#CCN(Cc1ccccc1Br)C(/C=C/c1ccccc1)CO (stereo not given),-0.877,-0.23,0.326,-1.03 (inactive),0.168,-0.398,-0.153,-0.649,-0.0455,0.904,-0.413,-3.49,-0.362,-0.669,-0.423,-0.16,0.0494,-0.443,0.104,0.0125
COc1cc(OC)c(C(O)C2C=CC3C(=O)NC(=O)C3N2Nc2ccc(Cl)cc2Cl)cc1Br (stereo not given),1.38,2.08,1.16,2.41 (inactive),0.0245,0.0735,-0.142,0.498,-0.985,0.312,1.09,-1.66,-0.75,2.09,0.436,-0.0685,0.0875,1.61,1.38,1.27
O=C1C2C=CC(C(O)c3c(F)cccc3Cl)N(Nc3ccccc3)C2C(=O)N1c1ccccc1 (stereo not given),0.741,0.532,0.256,-0.00944 (inactive),0.581,1.3,0.271,1.34,0.236,0.672,1.46,-0.927,0.407,1.46,0.546,0.0775,0.969,1.59,0.765,0.933
O=C1C[C@]2(c3ccc([N+](=O)[O-])cc3)C(=O)N(CCN3CCOCC3)c3cc(CO)ccc3[C@H]2N1C1CCCCC1,0.781,0.42,0.828,-1.05 (inactive),-0.142,-0.587,-0.517,-0.875,-0.877,0.342,-1.26,-0.809,-0.91,-0.146,0.0884,-0.363,-0.211,-0.405,-0.308,-0.251
O=C1O[C@@H](c2ccccc2)[C@@H](c2ccccc2)N2[C@@H](c3ccccc3OCCO)[C@]3(C(=O)Nc4ccc(C#CC5=CCCCC5)cc43)[C@@H](C(=O)Nc3nc4ccccc4s3)[C@H]12,1.5,0.0826,-0.0401,-0.459 (inactive),1.32,1.29,0.463,1.23,0.619,0.137,1.4,-2.52,0.501,1.32,0.337,-0.0084,0.356,-0.167,0.705,1.32
C=CC[C@@]1(C(=O)N(C)C)N=C(c2ccc(OCCCO)cc2)O[C@@H]1c1ccccc1N=[N+]=[N-],1.59,1.33,1.35,-1.2 (inactive),0.826,1.2,0.145,0.884,0.368,0.636,0.608,-1.08,0.232,2.66,1.03,0.0597,0.613,2.21,2.7,2.95
C=CC[C@]1(C(=O)NCCCOC)N=C(c2ccc(OCCCO)cc2)O[C@H]1c1ccccc1N=[N+]=[N-],1.65,-0.188,0.658,-0.885 (inactive),1.44,0.746,-0.223,0.348,-0.516,1.29,1.05,-0.682,-0.338,2.08,0.312,0.191,0.535,1.8,1.47,0.928
COCCOC(=O)N1C(=O)[C@@]2(c3cc(C#CCCO)ccc31)[C@H](C(=O)N1CCc3cc(OC)c(OC)cc3C1)[C@H]1C(=O)O[C@H](c3ccccc3)[C@H](c3ccccc3)N1[C@@H]2c1ccc(O)cc1,1.58,0.0869,0.43,-0.341 (inactive),1.06,1.29,0.413,0.81,0.547,-0.132,1.41,-1.34,0.332,0.527,0.294,-0.1,0.123,0.119,0.987,1.24
C[C@@H]1ON(c2cccc(C(=O)OC(C)(C)C)c2)[C@H](c2ccc(Br)cc2)[C@H]1C(=O)N1C(=O)OC[C@H]1Cc1ccccc1,0.801,-0.155,-0.319,-0.0916 (inactive),1.15,0.962,0.51,1.03,0.693,0.272,1.16,-1,0.552,0.702,-0.367,0.667,0.0756,1.09,2.7,0.518
C=CCOC(=O)[C@H]1[C@@H]2C(=O)O[C@@H](c3ccccc3)[C@@H](c3ccccc3)N2[C@@H](c2ccc(OCCOC(=O)[C@H]3C[C@H]4C(=O)N5CCC[C@H]5C(=O)N4[C@H]3c3ccc(O)cc3)cc2)[C@]12C(=O)Nc1ccc(I)cc12,2.09,1.76,1.42,-1.93 (inactive),1.47,1.37,0.429,1.42,1.97,1.41,1.48,0.56,1.52,1.22,1.41,0.547,2.8,2.82,2.74,2.81
O=C1OCCC/C=C\[C@H]2OC34C=CCN(Cn5nnc6ccccc65)C(=O)[C@H]3N(CCO)C(=O)[C@@H]4C12 (stereo not given in full),1.31,-0.316,0.292,-1.48 (inactive),-0.468,-0.963,-0.898,-1.41,-1.14,-0.171,-0.249,-0.317,-1.84,-0.173,0.963,-0.187,0.022,0.235,-0.482,-0.601
O=C(NCc1ccc(F)cc1)[C@H]1C[C@H]2C(=O)N[C@@H](Cc3ccccc3)C(=O)N2[C@H]1c1ccc(O)cc1,1.06,-0.103,0.105,-0.41 (inactive),0.123,-0.469,-0.394,-0.383,0.274,-0.266,0.335,-0.522,-0.469,0.0755,0.531,-0.148,-0.244,-0.235,0.33,-0.051
CCCCC(=C=CC[C@@H](O)c1ccccc1OCCO)CCO,-0.189,0.0035,0.001,0.579 (inactive),0.209,-1.3,-0.903,-0.375,-0.382,0.857,-0.0803,-0.23,-0.855,0.184,0.23,-0.147,-0.366,-0.034,0.212,-0.0423
CC(=O)N1Cc2ccccc2C[C@@]2(COC(c3ccc(OCCCO)cc3)=N2)C1=O,1.32,1.18,1.31,-1.66 (inactive),0.649,1.32,0.455,1.13,0.438,1.09,0.612,-1.62,0.827,1.79,0.845,0.0587,0.412,0.114,1.7,1.88
COc1ccc(C(O)C2C=CC3C(=O)N(c4ccccc4)C(=O)C3N2Nc2ccc(C(C)C)cc2)cc1OCc1ccccc1 (stereo not given),1.5,1.17,1.27,-0.00529 (inactive),0.889,1.27,0.207,1.29,-0.213,0.521,0.473,-0.264,0.346,2.13,0.682,0.145,-0.0375,0.299,0.598,2.07
C=CCOC(=O)[C@H]1[C@@H]2C(=O)O[C@@H](c3ccccc3)[C@@H](c3ccccc3)N2[C@@H](c2ccc(OCCOC(=O)[C@@H]3C[C@@H]4C(=O)N[C@@H](CCCC[N+](C)(C)C)C(=O)N4[C@@H]3c3ccc(O)cc3)cc2)[C@]12C(=O)Nc1ccccc12,1.05,0.415,-0.372,-0.794 (inactive),0.805,1.3,0.383,1.24,0.716,-0.0117,1.26,-1.11,0.498,-0.0632,-0.499,-0.0398,0.123,-0.13,0.425,0.428

# Source: PubChem BioAssay
